Assay results: PubChem BioAssay (NCI)
The panel holds about 83,000 compounds, 20% with a hit somewhere; the sample as a whole holds those more often.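 For each line, cells grew in 96-well plates with the test compound present at a single concentration for 48 hours.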 Values without a mark were called inactive. Active and inactive are the calls of the source. The calls were made as follows: active = growth percent below 10; inactive = the rest.

Tests used:
Assay in all cases: NCI-60 one-dose screen, 48 h (100 = growth as untreated, 0 = no growth, -100 = all killed)
[1] = system: SR leukemia; settings: 10 µM unless noted
[2] = system: RPMI-8226 leukemia; settings: 10 µM unless noted
[3] = system: OVCAR-8 ovarian; settings: 10 µM unless noted
[4] = system: OVCAR-5 ovarian; settings: 10 µM unless noted
[5] = system: OVCAR-4 ovarian; settings: 10 µM unless noted
[6] = system: SK-OV-3 ovarian; settings: 10 µM unless noted
[7] = system: IGROV1 ovarian; settings: 10 µM unless noted
[8] = system: OVCAR-3 ovarian; settings: 10 µM unless noted
[9] = system: NCI/ADR-RES ovarian; settings: 10 µM unless noted
[10] = system: T-47D breast; settings: 10 µM unless noted
[11] = system: BT-549 breast; settings: 10 µM unless noted
[12] = system: MDA-MB-435 melanoma; settings: 10 µM unless noted
[13] = system: SW-620 colon; settings: 10 µM unless noted
[14] = system: MCF7 breast; settings: 10 µM unless noted
[15] = system: HCT-116 colon; settings: 10 µM unless noted
[16] = system: KM12 colon; settings: 10 µM unless noted
[17] = system: HCC-2998 colon; settings: 10 µM

Compound | growth [1] | growth [2] | growth [3] | growth [4] | growth [5] | growth [6] | growth [7] | growth [8] | growth [9] | growth [10] | growth [11] | growth [12] | growth [13] | growth [14] | growth [15] | growth [16] | growth [17]
N#CC[C@H](C1CCCC1)n1cc(-c2ncnc3[nH]ccc23)cn1 | 2.14% (active) | 81.2% | 64.4% | 50.1% | 81.5% | 38.4% | 38% | 83% | 87.9% | 72% | 77.9% | 69.8% | 73.2% | 41.5% | 39.4% | 19.1% | 
CNC(=O)c1c(C)oc2cc(Oc3ncnc4cc(OC)c(OC)cc34)ccc12 | 85.7% | 105% | 85.3% | 95.3% | 78.3% | 92.3% | 95.2% | 89.2% | 95.1% | 94% | 73.6% | 114% | 104% | 97.6% | 93.7% | 102% | 
CC(C)NC[C@@H](C(=O)N1CCN(c2ncnc3c2[C@H](C)C[C@H]3O)CC1)c1ccc(Cl)cc1 | 45.5% | 61.2% | 68.3% | 54.4% | 77.5% | -9.72% (active) | 0.674% (active) | 49.7% | 84.2% | -9.42% (active) | 25.2% | 68.2% | 71.4% | 30.9% | 61.4% | 18.9% | 
CC1(C)NC(=O)c2[nH]c3c(Cl)c(Cl)ccc3c2C1C#N (stereo unspecified) | 67.5% | 69.6% | 89.2% | 85.2% | 60.7% | 100% | 100% | 82.4% | 85% | 59.2% | 73.3% | 88.1% | 105% | 87% | 83.6% | 93.4% | 
Cc1cnc(NC(=O)Nc2cc(Br)c(C)cc2OC[C@@H]2CNCCO2)cn1 | -18.5% (active) | 13% | 1.6% (active) | 36.6% | 45.6% | 32% | 30.5% | 22.2% | 7.93% (active) | -46.5% (active) | 23.6% | -36.2% (active) | 20.8% | 2% (active) | 10.4% | 15% | 12%
CN[C@@H]1C[C@H]2O[C@@](C)([C@@H]1OC)n1c3ccccc3c3c4c(c5c6ccccc6n2c5c31)C(=O)N[C@H]4O | 1.68% (active) | -46.2% (active) | -36.7% (active) | -2.9% (active) | 16% | -68.5% (active) | 0.929% (active) | -31.6% (active) | -39.1% (active) | -49.2% (active) | -88.5% (active) | -79.4% (active) | -6.96% (active) | -46.8% (active) | -49.3% (active) | -59.8% (active) | -74.5% (active)
N[C@@H]1CCCN(c2c(/C=C3\SC(=O)NC3=O)cccc2-c2ccccc2)C1 | 22.1% | 13% | 61.1% | 64.4% | 11.4% | 63.6% | 66.7% | 54.2% | 88.1% | 25.7% | 0.186% (active) | 56.7% | 60.3% | 45.3% | 50.6% | 60.3% | 74.8%
C[C@@H]1COCCN1c1cc(C2([S@](C)(=N)=O)CC2)nc(-c2ccnc3[nH]ccc23)n1 | 7.14% (active) | 32.4% | 30.7% | 34.5% | 30.3% | 4.16% (active) | 17.7% | 31.7% | 80.4% | 21.4% | 27.2% | 31% | 43.7% | 14.4% | 35.5% | 21.4% | 
CCn1cc(-c2ccnc3[nH]c(-c4cccc(CN(C)C)c4)cc23)c(-c2ccc(NC(=O)N(C)C)cc2)n1 | -15.8% (active) | 3% (active) | 24.9% | 24.5% | 41.1% | -0.688% (active) | 26.3% | 48.1% |  | 58% | 14.1% | 51.3% | 2.66% (active) | 16.1% | 8.47% (active) | 11.1% | 60%
Cc1nc(-c2cn3c(n2)-c2ccc(-c4cnn(C(C)(C)C(N)=O)c4)cc2OCC3)n(C(C)C)n1 | 30.1% | 39.3% | 32.9% | 28.8% | 62.5% | -22.1% (active) | -10.7% (active) | 24.5% | 39.2% | -9.88% (active) | 14.9% | 27.8% | 44% | 13.7% | 20.4% | 16.2% | 
COc1cc2ncnc(Oc3cccc(NC(=O)Nc4cc(C(C)(C)C(F)(F)F)on4)c3)c2cc1OC | 28.5% | 30.6% | 25.1% | 12.8% | 36.3% | -26.5% (active) | -11.1% (active) | 50.4% |  | 9.47% (active) | 37.4% | 13.3% | 27.4% | 37.8% | 10.8% | 42.4% | 52.8%
Cn1cnc(-c2cc3nccc(Oc4ccc(NC(=S)NC(=O)Cc5ccccc5)cc4F)c3s2)c1 | 69.3% | 54.9% | 75.9% | 111% | 86.7% | 82.6% | 95.4% | 80.5% |  | 65.8% | 77.3% | 93.2% | 76.7% | 79.5% | 78.8% | 21.8% | 104%
O=C(Nc1cnn2ccc(N3CCC[C@@H]3c3cc(F)ccc3F)nc12)N1CC[C@H](O)C1 | 72.1% | 91.1% | 80.4% | 114% | 117% | 79.6% | 105% | 99.9% | 97% | 78.3% | 90.5% | 93% | 106% | 99.7% | 83.1% | 26.7% | 
O=C(NOCCO)c1ccc2cncn2c1Nc1ccc(I)cc1F | 56.9% | 72.8% | 58.6% | 19.3% | 70.8% | 49% | 26.2% | 102% | 71.8% | 83.4% | 88.8% | 47.4% | 24.6% | 96.2% | 15.1% | 28.6% | 
Cc1ccc(F)c(NC(=O)Nc2ccc(-c3cccc4[nH]nc(N)c34)cc2)c1 | 4.39% (active) | 9.63% (active) | 9.41% (active) | 21.4% | 21.1% | 52.1% | 10.1% | 33.2% |  | 1.25% (active) | 29.2% | 16.8% | 14.9% | 2.81% (active) | 6.9% (active) | 2.63% (active) | -6.88% (active)
COc1ccc(Br)cc1NC(=O)Nc1cccc2c1ccn2Cc1ccnc(N)c1 | 7.97% (active) | 15.2% | 21.2% | 47.8% | 38.8% | 26.7% | 36.3% | 67.4% | 31.1% | 6.9% (active) | 51.1% | 11.1% | 19.4% | 16.5% | 16.8% | 10.3% | 
COC1CCC(N2C(=O)CNc3ncc(-c4ccc(C(C)(C)O)nc4)nc32)CC1 (stereo unspecified) | -0.973% (active) | -2.19% (active) | 5.09% (active) | 9.72% (active) | -7.38% (active) | -27.6% (active) | -2.9% (active) | 8.66% (active) | 3.73% (active) | -24% (active) | -8.77% (active) | -27.9% (active) | 12% | 3.23% (active) | 11.4% | 7.39% (active) | 
CC(C)c1cc(CNc2nc(Nc3cc(C4CC4)[nH]n3)cc(N3CCN(C)CC3)n2)on1 | -5.3% (active) | -13.3% (active) | 6.51% (active) | 18.5% | -8.07% (active) | 0.435% (active) | 8.34% (active) | 15.5% | 39.2% | 6.24% (active) | -21.9% (active) | -10.9% (active) | 7.6% (active) | 11.5% | 3.46% (active) | 4.41% (active) | 
